Reference: PubChem BioAssay (EPA / NIEHS)
Inconclusive results are not listed. Active and inactive are the calls of the source. Rule for the calls, unless noted: active = hit-call score of the fitted dose curve at least 0.9, where 1 is the maximum; inconclusive = response in the unintended direction; inactive = score below 0.9.

Key:
[1] = biological target: human CYP2D6, CYP2D6 (gene 1565) (UniProt P10635); assay: NVS_ADME_hCYP2D6: NovaScreen (NVS) CYP450-related Enzyme Activity (ADME) Assay for human CYP2D6 (AID 2283107)
human CYP2D6, CYP2D6 (gene 1565), sequence (P10635 whole entry, looked up): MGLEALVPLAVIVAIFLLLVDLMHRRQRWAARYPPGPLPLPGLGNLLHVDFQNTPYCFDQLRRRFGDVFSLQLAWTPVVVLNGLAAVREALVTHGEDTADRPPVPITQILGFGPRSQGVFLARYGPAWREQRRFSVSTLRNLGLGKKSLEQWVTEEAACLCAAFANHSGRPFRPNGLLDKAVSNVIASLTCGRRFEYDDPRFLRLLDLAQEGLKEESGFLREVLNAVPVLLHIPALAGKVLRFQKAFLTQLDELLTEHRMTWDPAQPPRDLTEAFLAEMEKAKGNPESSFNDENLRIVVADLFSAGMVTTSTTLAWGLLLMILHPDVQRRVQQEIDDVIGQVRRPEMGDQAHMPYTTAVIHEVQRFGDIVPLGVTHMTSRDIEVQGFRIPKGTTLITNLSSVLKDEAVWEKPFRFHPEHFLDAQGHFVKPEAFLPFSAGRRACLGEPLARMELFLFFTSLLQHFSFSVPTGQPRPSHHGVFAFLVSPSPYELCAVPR
Procedure, shortened: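 Compounds were first tested in duplicate at 10 uM against recombinant enzyme produced in insect cells, with substrate turnover measured by fluorescence after 1 hour. Decreased signal, referenced to acetonitrile vehicle, was taken as reduced enzyme activity. Active chemicals went on to concentration-response testing.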

[2] = system: Thyroperoxidase (TPO), gene 54314; assay: CCTE_Simmons_AUR_rTPO: CCTE's Amplex UltraRed Assay for Thyroperoxidase (TPO) Inhibition, Simmons Lab (AID 2283662);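 note: potency for loss of signal meaning inhibition of peroxidase activity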
Procedure, shortened: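 Endpoint is decreased Amplex UltraRed fluorescence after a 30-min, 37C reaction of rat thyroid microsomes with 300 uM H2O2. Eight test concentrations (5 nM–87.5 uM final) in 0.5% DMSO, three biological replicates each.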

[3] = CCTE_Simmons_CellTiterGLO_HEK293T: Viability Assessment in CCTE's Assays for Thyroperoxidase (TPO) Inhibition, Simmons Lab (AID 2283665)
Procedure, shortened: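 Cells were seeded overnight, then exposed to an eight-point series up to 87.5 uM final for 24 hours. CellTiter-Glo reagent was added and luminescence read after 20 min, giving ATP-based viability versus DMSO.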

[4] = biological target: Luciferin 4-monooxygenase (Photinus pyralis) (UniProt P08659); assay: CCTE_Simmons_QuantiLum_inhib_2: CCTE's Firefly Luciferase Inhibition Assay, Simmons Lab (AID 2283767);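 for AC50: potency for inhibitors that lower luciferase luminescence relative to DMSO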
Luciferin 4-monooxygenase (Photinus pyralis), sequence (P08659 whole entry, looked up): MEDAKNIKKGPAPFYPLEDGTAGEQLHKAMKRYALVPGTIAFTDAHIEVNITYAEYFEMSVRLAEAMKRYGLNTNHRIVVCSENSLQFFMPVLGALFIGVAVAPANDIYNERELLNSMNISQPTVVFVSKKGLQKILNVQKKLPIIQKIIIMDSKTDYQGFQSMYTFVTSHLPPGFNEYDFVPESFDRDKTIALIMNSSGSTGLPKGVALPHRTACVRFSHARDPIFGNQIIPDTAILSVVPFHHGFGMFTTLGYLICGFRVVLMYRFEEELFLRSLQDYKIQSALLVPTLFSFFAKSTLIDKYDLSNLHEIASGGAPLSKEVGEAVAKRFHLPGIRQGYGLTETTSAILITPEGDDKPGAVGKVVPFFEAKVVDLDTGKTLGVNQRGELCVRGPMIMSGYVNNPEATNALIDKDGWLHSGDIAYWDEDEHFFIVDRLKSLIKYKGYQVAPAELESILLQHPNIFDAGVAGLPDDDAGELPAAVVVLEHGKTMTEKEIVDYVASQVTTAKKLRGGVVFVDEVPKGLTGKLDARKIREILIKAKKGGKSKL
Procedure, shortened: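 First, 5 ng purified luciferase in phosphate buffer with BSA is dispensed per well. Next, test chemicals (5 nM to 87.5 uM final, 0.5% DMSO) are added and incubated 30 min at 37C in darkness. Finally, luciferin reagent is injected and luminescence read kinetically.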

[5] = STM_H9_OrnCyssISnorm_ratio: Stemina devTOX quickPredict H9 human embryonic stem cell (hESC)-based Assay for Ornithine (ORN):Cystine (CYSS) Ratio (AID 2283714)
Procedure, shortened: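 UPLC-HRMS of spent media: ORN/CYSS ratio of internal-standard-normalized percentages, DMSO (0.1%) baseline. Pluripotent H9 hESCs, 72h exposure, daily re-dosing with fresh media; last 24h media collected.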

[6] = CCTE_Deisenroth_AIME_384WELL_CTox_Active: Cytotoxicity Assessment (CTOX) in CCTE's 384-well Estrogen Receptor Transactivation Assay with AIME metabolic competence (metabolism positive), Deisenroth Lab (AID 2284037);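 note: chemicals first conditioned 2 h by alginate-bound induced rat liver S9 before cells; activity means signal loss indicating cell death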
Procedure, shortened: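 Chemicals pre-incubated 2 hours with alginate-immobilised phenobarbital/beta-naphthoflavone-induced male Sprague Dawley rat liver S9, then conditioned medium applied 24 hour to VM7Luc4E2 cells. Viability by fluorogenic protease substrate; 10-point series 0.002 - 200 uM.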

[7] = UKN5_HCS_SBAD2_cell_viability: Viability Assessment in the University of Konstanz (UKN) Leist Lab Neurite Outgrowth Assay in human iPSC-derived immature Dorsal Root Ganglia Neurons (UKN5) (AID 2284056; active = hit-call score of the fitted dose curve at least 0.9, where 1 is the maximum; inactive = score below 0.9)
Procedure, shortened: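 iPSC-derived immature peripheral neurons (SBAD2) seeded on Matrigel with CHIR99021, SU5402 and DAPT, dosed 1 h later for 24 h. Viability from Hoechst H-33342 and calcein-AM live staining, high-content imaging; bidirectional fit versus DMSO.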

[8] = UKN5_HCS_SBAD2_neurite_outgrowth: University of Konstanz (UKN) Leist Lab Neurite Outgrowth Assay in human iPSC-derived immature Dorsal Root Ganglia Neurons (UKN5) (AID 2284070; active = hit-call score of the fitted dose curve at least 0.9, where 1 is the maximum; inactive = score below 0.9); conditions: actives raise or lower the signal
Procedure, shortened: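 Thaw, seed on Matrigel (100.000 cells/cm2), dose 1 h later; at 23 h live-stain with H-33342 and calcein-AM for 60 min; image at 24 h. Neurite area fitted bidirectionally vs DMSO.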

[9] = UKN2_HCS_IMR90_neural_migration: University of Konstanz (UKN) Leist Lab Neural Crest Cell Migration Assay in human induced IMR90 Pluripotent Stem Cells (UKN2) (AID 2284204; active = hit-call score of the fitted dose curve at least 0.9, where 1 is the maximum; inactive = score below 0.9); conditions: actives raise or lower the signal
Procedure, shortened: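 Stopper-exclusion migration (cMINC), human iPSC-derived neural crest cells; N2-S + EGF/FGF; compound added 24 h post-stopper removal, 24 h exposure. Readout: calcein-AM/Hoechst 30 min, HCS fluorescence imaging; bidirectional fitting, DMSO baseline.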

[10] = UKN4_HCS_LUHMES_neurite_outgrowth: University of Konstanz (UKN) Leist Lab Neurite Outgrowth Assay in human LUHMES cells (UKN4) (AID 2284206; active = hit-call score of the fitted dose curve at least 0.9, where 1 is the maximum; inactive = score below 0.9); conditions: actives raise or lower the signal
Procedure, shortened: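 Human LUHMES cells were differentiated for two days, replated and treated with chemicals for 24 h. Neurite outgrowth was quantified as calcein-stained neurite area by HCS imaging, fitted bidirectionally relative to DMSO.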

[11] = IUF_NPC1b_proliferation_BrdU_72hr: Leibniz Research Institute for Environmental Medicine (IUF) 72-hour Neural Progenitor Cell Bromodeoxyuridine (BrdU) Proliferation Assay (NPC1b) (AID 2284207; active = hit-call score of the fitted dose curve at least 0.9, where 1 is the maximum; inactive = score below 0.9)
Procedure, shortened: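 Luminescent BrdU ELISA measured DNA synthesis during the last 16 h of a 72 h exposure of primary human neural progenitor spheres grown with EGF and FGF. Signal was fitted relative to DMSO controls.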

[12] = IUF_NPC1a_proliferation_area_72hr: Leibniz Research Institute for Environmental Medicine (IUF) 72-hour Neural Progenitor Cell Proliferation Area Assay (NPC1a) (AID 2284208; active = hit-call score of the fitted dose curve at least 0.9, where 1 is the maximum; inactive = score below 0.9)
Procedure, shortened: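 Proliferation is scored as sphere area gain in primary human fetal neural progenitors treated for 72 h in EGF/FGF-containing medium. Viability, LDH and BrdU readouts come from the same wells.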

[13] = IUF_NPC1_viability_72hr: Viability Assessment at 72 hours in the Leibniz Research Institute for Environmental Medicine (IUF) Neural Progenitor Cell Proliferation Assay (NPC1) (AID 2284209; active = hit-call score of the fitted dose curve at least 0.9, where 1 is the maximum; inactive = score below 0.9)
Procedure, shortened: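 Spheres of primary human neural progenitors were plated singly in proliferation medium and treated for 72 h. Mitochondrial reduction of resazurin was then measured by fluorescence and analysed against DMSO controls.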

[14] = UKN4_HCS_LUHMES_cell_viability: Viability Assessment in the University of Konstanz (UKN) Leist Lab Neurite Outgrowth Assay in human LUHMES cells (UKN4) (AID 2284232; active = hit-call score of the fitted dose curve at least 0.9, where 1 is the maximum; inactive = score below 0.9)
Procedure, shortened: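 Cells switched to differentiation medium at day 0, replated on day 2 in medium lacking cAMP and GDNF, and compound-treated once attached. Live staining began 23.5 h later, imaging followed at 24 h.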

[15] = UKN2_HCS_IMR90_cell_viability: Viability Assessment in the University of Konstanz (UKN) Leist Lab Neural Crest Cell Migration Assay in human induced IMR90 Pluripotent Stem Cells (UKN2) (AID 2284233; active = hit-call score of the fitted dose curve at least 0.9, where 1 is the maximum; inactive = score below 0.9;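 note: cells exposed to compound for 24 h after a 24 h migration phase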)
Procedure, shortened: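 Viability read as calcein-AM fluorescence by high-content imaging, Hoechst co-stain, 30 min. Human iPSC (IMR90) neural crest cells had migrated 24 h into stopper-defined gaps before 24 h chemical exposure. Fitted bidirectionally relative to DMSO.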

[16] = CCTE_Shafer_MEA_dev_correlation_coefficient_mean: CCTE's Neural Network Formation Assay for Mean Correlation Coefficient, Shafer Lab (AID 2284093; active = hit-call score of the fitted dose curve at least 0.9, where 1 is the maximum; inactive = score below 0.9;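 for AC50: well mean pairwise spike train correlation integrated as AUC over recording days 5 to 12; potency fitted for loss of correlation relative to DMSO vehicle wells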)
Procedure, shortened: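 Extracellular firing from rat cortical networks on 48-well MEAs, DMSO-referenced, negative fitting direction. Compound present from plating to DIV12; mean pairwise correlation per well integrated over DIV5–12 recordings by trapezoidal AUC.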

[17] = biological target: Thyroid hormone receptor alpha (Rattus norvegicus) + Thyroid hormone receptor beta (Rattus norvegicus) (UniProt P18113+P63059); assay: TOX21_TR_LUC_GH3_Antagonist_Followup: Tox21 GH3 Thyroid Hormone Receptor Antagonism Luciferase Follow-Up Assay (AID 2283942)
Procedure, shortened: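 Luminescence read-out (ONE-Glo, 30 min at room temperature) in GH3 reporter cells challenged with 1.0 nM T3 final. Compounds ran at 92 uM to 5nM over 15 concentrations for 24 h; DMSO served as negative control and baseline.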

[18] = TOX21_TRB_BLA_Antagonist_Followup_viability: Viability Assessment in the Tox21 Thyroid Hormone Receptor beta Antagonism Beta-lactamase (BLA) Follow-Up Assay (AID 2283961)
Procedure, shortened: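 Cytotoxicity is measured in parallel with the antagonist-mode TRβ beta-lactamase screen, using ATP-coupled luciferase luminescence. Engineered HEK293T cells are treated for 18 h with 11-point compound series in triplicate.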

[19] = biological target: Retinoic acid receptor RXR-alpha (Homo sapiens) (UniProt P19793); assay: TOX21_TR_RXR_BLA_Antagonist_Followup_ratio: Tox21 Thyroid Hormone Receptor beta Retinoid X Receptor alpha (RXRa) Antagonism Beta-lactamase (BLA) Follow-Up Assay, Ratio (AID 2283972)
Retinoic acid receptor RXR-alpha (Homo sapiens), sequence (P19793 whole entry, looked up, the tested form may be a part): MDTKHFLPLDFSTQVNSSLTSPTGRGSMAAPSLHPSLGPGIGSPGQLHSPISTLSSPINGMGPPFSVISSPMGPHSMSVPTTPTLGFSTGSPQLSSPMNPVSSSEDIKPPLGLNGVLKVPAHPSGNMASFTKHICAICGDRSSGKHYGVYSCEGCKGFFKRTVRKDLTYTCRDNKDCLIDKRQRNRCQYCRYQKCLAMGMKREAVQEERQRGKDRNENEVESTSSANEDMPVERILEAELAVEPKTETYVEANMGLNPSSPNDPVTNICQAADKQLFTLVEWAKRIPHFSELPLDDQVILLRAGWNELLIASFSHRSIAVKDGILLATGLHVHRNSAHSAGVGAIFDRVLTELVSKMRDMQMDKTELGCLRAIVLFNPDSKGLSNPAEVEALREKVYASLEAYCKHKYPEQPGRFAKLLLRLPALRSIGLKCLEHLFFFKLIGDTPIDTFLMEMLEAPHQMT
Procedure, shortened: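 Antagonist mode used GAL4 UAS-driven beta-lactamase in HEK293T cells expressing RXRa, treated for 16 h with compound concentration series. Activity was taken from the blue/green (460:530 nm) ratio of cleaved to uncleaved substrate.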

[20] = TOX21_TR_RXR_BLA_Antagonist_Followup_viability: Viability Assessment in the Tox21 Thyroid Hormone Receptor beta Retinoid X Receptor alpha (RXRa) Antagonism Beta-lactamase (BLA) Follow-Up Assay (AID 2283979)
Procedure, shortened: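 RXRa-bla HEK293T cells (2,500/well, phenol red-free DMEM, 2% charcoal-stripped FBS) were attached 5 h, then exposed to compounds at 11 concentrations in triplicate for 16 h at 37C. Viability measured by CellTiter-Glo ATP luminescence, bidirectional fitting versus DMSO.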

Measured: AC50

Sc1nc2ccccc2s1
inactive: [3] | [4]
active: [1] 3 µM | [2] 1.42 µM

Oc1cccc2ccccc12
active: [2] 1.62 µM | [5] 7.48 µM | [4] 29.9 µM | [10] 26.3 µM | [13] 2.44 µM
not listed: [1] | [16] | [17] | [18] | [19] | [20]
inactive: all other assays above

CC/C=C\CCO
inactive: [6]

Cc1c(C(N)=O)cc([N+](=O)[O-])cc1[N+](=O)[O-]
inactive: [5]

CCCCCCCCCCCCCCCCCC[N+](C)(C)C
active: [1] 0.826 µM

NC(N)=Nc1nc(CSCCC(N)=NS(N)(=O)=O)cs1
inactive: [16] | [11] | [12] | [13]

Cc1oc(C)c(C(=O)Nc2ccccc2)c1C
inactive: [17] | [18] | [19] | [20]

O=[Se](O)O
active: [17] 4.84 µM | [18] 2.02 µM | [19] 2.26 µM | [20] 5.16 µM

COc1ccc2cc3[n+](cc2c1OC)CCc1cc2c(cc1-3)OCO2
active: [16] 0.106 µM

CNCCC(Oc1ccc(C(F)(F)F)cc1)c1ccccc1 (stereo not given)
active: [7] 18.8 µM | [8] 12.7 µM | [16] 4.19 µM | [9] 15 µM | [10] 7.3 µM | [14] 18.6 µM | [15] 24.8 µM

CO[C@H]1C[C@@H]2CC[C@@H](C)[C@@](O)(O2)C(=O)C(=O)N2CCCC[C@H]2C(=O)O[C@H]([C@H](C)C[C@@H]2CC[C@@H](O)[C@H](OC)C2)CC(=O)[C@H](C)/C=C(\C)[C@@H](O)[C@@H](OC)C(=O)[C@H](C)C[C@H](C)\C=C/C=C/C=C/1C
active: [17] 0.00703 µM
inactive: [18] | [19] | [20]
